Among all 5,500 compounds or so, about 2,000 (36%) were called active. Inconclusive results (about 18%) are left out. Cut-off read from the data, not from the text of the source: active = normalized growth mostly below about 0.91 (no sharp cut-off); inconclusive = no clear call, values can overlap the other calls; inactive = mostly above about 0.92. This is one part of the list.
Test: chemical genetic growth profiling, strain panel (AID 1159580);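 note: tested at 20 µM; growth read once vehicle control cultures reached saturation at 30 °C; 1 = growth at the plate median or of vehicle wells; lower values mean less growth of the strain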
Conditions: S. cerevisiae deletion strains, growth OD

Measured: normalized growth

O=C(O)CF
inactive: locus YAL013W, strain DEP1, hits give low values 0.998 | locus YAL021C, strain ccr4, hits give low values 1.01 | locus YAL026C, strain drs2, hits give low values 1.02 | locus YAL030W, strain snc1, hits give low values 1.02 | locus YBL061C, strain skt5, hits give low values 1.02 | locus YBR009C, strain hhf1, hits give low values 1.06 | locus YBR021W, strain FUR4, hits give low values 0.97 | locus YBR023C, strain chs3, hits give low values 1.03 | locus YBR171W, strain sec66, hits give low values 1.03 | locus YBR229C, strain ROT2, hits give low values 0.987 | locus YBR231C, strain swc5, hits give low values 1.01 | locus YBR279W, strain paf1, hits give low values 1.03 | locus YCL011C, strain gbp2, hits give low values 1.03 | locus YCL016C, strain dcc1, hits give low values 1.04 | locus YCL029C, strain bik1, hits give low values 0.975 | locus YCL061C, strain MRC1, hits give low values 1.02 | locus YCL069W, strain vba3, hits give low values 1.02 | locus YCR088W, strain abp1, hits give low values 1.02 | locus YDL005C, strain med2, hits give low values 1.02 | locus YDL035C, strain GPR1, hits give low values 1 | locus YDL040C, strain nat1, hits give low values 1.02 | locus YDL074C, strain BRE1, hits give low values 1.03 | locus YDL101C, strain DUN1, hits give low values 0.995 | locus YDL134C, strain PPH21, hits give low values 0.994 | locus YDL185W, strain tfp1, hits give low values 0.967 | locus YDL192W, strain arf1, hits give low values 0.98 | locus YDR001C, strain nth1, hits give low values 1.02 | locus YDR069C, strain doa4, hits give low values 1 | locus YDR101C, strain arx1, hits give low values 0.969 | locus YDR137W, strain rgp1, hits give low values 1.03 | locus YDR150W, strain NUM1, hits give low values 0.995 | locus YDR159W, strain sac3, hits give low values 0.997 | locus YDR162C, strain NBP2, hits give low values 1.03 | locus YDR195W, strain ref2 1 | locus YDR297W, strain sur2, hits give low values 1.03 | locus YDR318W, strain mcm21, hits give low values 0.965 | locus YDR334W, strain swr1, hits give low values 1.03 | locus YDR335W, strain msn5, hits give low values 1.03 | locus YDR388W, hits give low values 0.989 | locus YDR392W, strain spt3, hits give low values 0.981 | locus YDR502C, strain sam2, hits give low values 0.994 | locus YEL003W, strain gim4, hits give low values 1.03 | locus YEL037C, strain rad23, hits give low values 1.03 | locus YEL061C, strain CIN8 (second series), hits give low values 1.03 | locus YEL061C, strain CIN8, hits give low values 0.998 | locus YER015W, strain faa2, hits give low values 1.02 | locus YER016W, strain bim1, hits give low values 1.01 | locus YER110C, hits give low values 0.974 | locus YER111C, strain swi4, hits give low values 1.03 | locus YER155C, strain BEM2 (second series), hits give low values 1.01 | locus YER155C, strain BEM2, hits give low values 0.999 | locus YER167W, strain BCK2, hits give low values 0.985 | locus YFR010W, strain ubp6, hits give low values 1.03 | locus YGL078C, strain dbp3, hits give low values 0.99 | locus YGL086W, strain mad1, hits give low values 0.973 | locus YGL167C, strain pmr1, hits give low values 1.03 | locus YGL173C, strain kem1, hits give low values 1.03 | locus YGL227W, strain vid30, hits give low values 1.02 | locus YGL240W, strain doc1, hits give low values 1 | locus YGL248W, strain PDE1, hits give low values 0.992 | locus YGL253W, strain hxk2, hits give low values 1.01 | locus YGR078C, strain PAC10, hits give low values 1.03 | locus YGR135W, strain pre9, hits give low values 1.01 | locus YGR229C, strain SMI1, hits give low values 1.02 | locus YGR252W, strain gcn5, hits give low values 0.811 | locus YHR013C, strain ard1, hits give low values 1.07 | locus YHR027C, strain rpn1, hits give low values 1.02 | locus YHR030C, strain SLT2, hits give low values 0.988 | locus YHR079C, strain IRE1 (second series), hits give low values 0.979 | locus YHR094C, strain hxt1, hits give low values 0.995 | locus YHR129C, strain ARP1, hits give low values 0.998 | locus YHR142W, strain chs7, hits give low values 1.03 | locus YHR200W, strain rpn10, hits give low values 0.966 | locus YIL066C, strain RNR3, hits give low values 0.988 | locus YIL073C, strain SPO22, hits give low values 0.916 | locus YIL125W, strain kgd1, hits give low values 0.986 | locus YIR030C, strain dcg1, hits give low values 0.991 | locus YJL092W, strain hpr5, hits give low values 1.02 | locus YJL095W, strain BCK1 (second series), hits give low values 1.04 | locus YJL095W, strain BCK1, hits give low values 1.03 | locus YJL115W, strain asf1, hits give low values 1.02 | locus YJL129C, strain trk1, hits give low values 1.05 | locus YJL134W, strain LCB3, hits give low values 0.986 | locus YJL154C, strain vps35, hits give low values 1.02 | locus YJL164C, strain tpk1, hits give low values 1.04 | locus YJL166W, strain qcr8, hits give low values 1 | locus YJL168C, strain set2, hits give low values 0.986 | locus YJL187C, strain SWE1 (second series), hits give low values 1.01 | locus YJL187C, strain SWE1, hits give low values 1.02

Reference: PubChem BioAssay AID1159580 (chemical genetic matrix, 2015)
